Experimental data reported in a collection of fitness landscapes (doi:10.1038/s41467-024-54723-y).
In all, about 18,000 sequences were measured (“TetR repression strength (sort-seq, GFP reporter)”: median about 0.23, highest 2% from about 0.68 on). Shown is part of a subset that was picked to be rich in the highest values.

target: TetR (class B, Tn10) (UniProt P04483); assay: TetR repression strength (sort-seq, GFP reporter) (relative to tetO2 = 1); higher = stronger repression; settings: E. coli
Sequence (P04483 whole entry): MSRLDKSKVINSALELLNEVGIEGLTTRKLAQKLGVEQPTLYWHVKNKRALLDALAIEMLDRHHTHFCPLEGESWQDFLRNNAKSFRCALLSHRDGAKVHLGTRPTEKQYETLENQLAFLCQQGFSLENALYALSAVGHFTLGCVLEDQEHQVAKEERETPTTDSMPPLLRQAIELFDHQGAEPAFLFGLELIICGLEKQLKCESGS
Outline: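 Escherichia coli SIG10-MAX cells carried a low-copy plasmid library in which eight operator positions were randomized between a constitutive promoter and sfGFP, and TetR was expressed constitutively. After 5 h of growth at 37 °C in LB with 50 µg/mL chloramphenicol, 10^6 cells were FACS-sorted into 13 fluorescence bins, and each bin was Illumina-sequenced. Repression strength was the top bin index plus one minus the read-weighted mean bin, divided by the value for the unaltered operator. Across three independent transformations, only library members with ≥30 reads in every replicate and a CV ≤0.5 were averaged.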

Sequence	TetR repression strength
TCCCGGTCAGTGCTAGAGA	0.638
TCCCCACCAGTGTCAGAGA	0.334
TCCCGGCTAGTGTGGGAGA	0.221
TCCCGGAAAGTCTCGGAGA	0.107
TCCCGCTGAGTGCCAGAGA	0.341
TCCCAGCGAGTATGAGAGA	0.0754
TCCCGGATAGTGATCGAGA	0.33
TCCCCGACAGTTGCGGAGA	0.0545
TCCCGCGGAGTGGCGGAGA	0.119
TCCCTAGCAGTTGAGGAGA	0.0558
TCCCGTTGAGTAGGGGAGA	0.0793
TCCCTATCAGTTACAGAGA	0.707
TCCCTGTGAGTCGTTGAGA	0.443
TCCCCTTCAGTAGCGGAGA	0.344
TCCCTGTCAGTGAGAGAGA	0.444
TCCCTGGGAGTCGAAGAGA	0.196
TCCCCTAGAGTCGATGAGA	0.271
TCCCAACCAGTCCCGGAGA	0.12
TCCCAAATAGTGCTTGAGA	0
TCCCTGTTAGTTGTCGAGA	0.341
TCCCGGGCAGTAGGCGAGA	1.05
TCCCCACTAGTGAAGGAGA	0.203

Sequence	TetR repression strength
TCCCGTTGAGTCGATGAGA	0.335
TCCCAACAAGTCGCAGAGA	0.281
TCCCGGACAGTTGGGGAGA	0.922
TCCCATCTAGTGTGTGAGA	0.253
TCCCGTAAAGTTCAAGAGA	0.415
TCCCTGTCAGTGCCAGAGA	0.324
TCCCTTTCAGTGACCGAGA	0.946
TCCCGTTCAGTGCTAGAGA	0.681
TCCCGATCAGTGCTAGAGA	0.657
TCCCGAGCAGTGACAGAGA	0.736
TCCCTATGAGTGTCAGAGA	0.238
TCCCTTTTAGTTATAGAGA	0.231
TCCCTATCAGTGGAAGAGA	0.722
TCCCTTATAGTGGGGGAGA	0.161
TCCCTATCAGTGACTGAGA	0.722
TCCCTAATAGTCCTCGAGA	0.385
TCCCATCGAGTCTGAGAGA	0.218
TCCCCTCAAGTTGGCGAGA	0.113
TCCCTAGTAGTTGTTGAGA	0.308
TCCCGTGAAGTACGCGAGA	0.217
TCCCTTTCAGTTATAGAGA	0.649
TCCCACACAGTATGTGAGA	0.13

Sequence	TetR repression strength
TCCCCGTGAGTCTGAGAGA	0.215
TCCCTCCCAGTCGCGGAGA	0.291
TCCCTTTGAGTAGGTGAGA	0.168
TCCCATTTAGTTCGGGAGA	1.09
TCCCTGTCAGTGGCAGAGA	0.545
TCCCTATCAGTTGTGGAGA	0.726
TCCCGGGGAGTTAGGGAGA	0.346
TCCCATTTAGTCGCGGAGA	0.755
TCCCCGGCAGTATGTGAGA	0.189
TCCCTTAAAGTGAAGGAGA	0.097
TCCCTGCAAGTGGAAGAGA	0.276
TCCCTCTAAGTGTCCGAGA	0.512
TCCCCGAAAGTACAGGAGA	0.259
TCCCAGGGAGTGTTAGAGA	0.263
TCCCCGTCAGTTTGCGAGA	0.741
TCCCCTACAGTTCATGAGA	0.189
TCCCAATCAGTTATCGAGA	0.468
TCCCGGGAAGTAGGCGAGA	0.849
TCCCTTGCAGTTATAGAGA	0.461
TCCCGTATAGTGGGGGAGA	0.0618
TCCCCGAAAGTGGTTGAGA	0.272
TCCCGAGAAGTCCATGAGA	0.207

Sequence	TetR repression strength
TCCCGGATAGTGACCGAGA	0.131
TCCCGGTAAGTGAAGGAGA	0.14
TCCCGGATAGTTGATGAGA	0.285
TCCCGGACAGTATATGAGA	0.304
TCCCGGGTAGTTAATGAGA	1
TCCCTCGGAGTGGGAGAGA	0.217
TCCCAACTAGTCCTGGAGA	0.278
TCCCAGTAAGTCGGGGAGA	0.698
TCCCTGATAGTGGGGGAGA	0.0581
TCCCCGAAAGTGGCCGAGA	0.0544
TCCCAACAAGTGAATGAGA	0.336
TCCCTAACAGTGATAGAGA	0.816
TCCCGTCCAGTGCTTGAGA	0.915
TCCCGATGAGTATGTGAGA	0.366
TCCCGGGCAGTCCGCGAGA	0.163
TCCCGGTCAGTGAAGGAGA	0.236
TCCCGCAGAGTGTAAGAGA	0.753
TCCCGACGAGTACATGAGA	0.629
TCCCGAGTAGTCACTGAGA	0.231
TCCCCCCAAGTTGATGAGA	0.369
TCCCTGTCAGTGATCGAGA	0.734
TCCCCGGAAGTCTAGGAGA	0.113

Sequence	TetR repression strength
TCCCAATAAGTGTGCGAGA	0.242
TCCCGGTCAGTGGTCGAGA	0.633
TCCCTCCGAGTAGGTGAGA	0.222
TCCCGTCGAGTGAAAGAGA	0.69
TCCCTATCAGTGGTGGAGA	0.402
TCCCTATCAGTCCCGGAGA	0.4
TCCCTTGGAGTTGAGGAGA	0.465
TCCCTGGCAGTTTTTGAGA	0.196
TCCCAGACAGTCATCGAGA	0.368
TCCCGTTCAGTGATAGAGA	0.819
TCCCAGCGAGTACGTGAGA	0.134
TCCCGCGGAGTTAGGGAGA	0.207
TCCCTATAAGTTATAGAGA	0.651
TCCCTATCAGTCGCGGAGA	0.456
TCCCTGTCAGTCATAGAGA	0.617
TCCCAAAAAGTGGTGGAGA	0.203
TCCCTTCAAGTGTCAGAGA	0.303
TCCCCTCTAGTGTTTGAGA	0.945
TCCCACGGAGTTACGGAGA	0.224
